This note sets out measurements from publication PMC7862700, “An all-to-all approach to the identification of sequence-specific readers for epigenetic DNA modifications on cytosine”.

Holding throughout (experiment): DAPPL (digital affinity profiling via proximity ligation, sequencing); 10 mM Tris-HCl pH 7.5, 50 mM NaCl, 1 mM DTT, 4% glycerol, room temperature, 30 min; GST-TFs on glutathione beads, 16-mer random dsDNA library, 0.1% formaldehyde crosslink after washing; high values mean tight binding
The target of one experiment is T1, FLI1 (Homo sapiens, UniProt Q01543 1-452).
T1 sequence: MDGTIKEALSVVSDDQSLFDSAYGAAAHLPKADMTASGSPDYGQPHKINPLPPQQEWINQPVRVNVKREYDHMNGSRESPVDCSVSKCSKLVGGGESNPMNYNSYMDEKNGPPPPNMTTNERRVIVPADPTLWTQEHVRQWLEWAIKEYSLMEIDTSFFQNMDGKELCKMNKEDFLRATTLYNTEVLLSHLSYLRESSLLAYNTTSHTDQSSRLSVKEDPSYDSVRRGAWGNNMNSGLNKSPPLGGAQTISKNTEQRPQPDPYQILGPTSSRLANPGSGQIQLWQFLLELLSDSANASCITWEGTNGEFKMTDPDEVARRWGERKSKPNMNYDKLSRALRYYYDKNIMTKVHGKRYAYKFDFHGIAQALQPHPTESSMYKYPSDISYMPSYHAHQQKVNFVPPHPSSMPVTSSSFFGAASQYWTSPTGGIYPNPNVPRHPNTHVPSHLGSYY
The following applies: protein: recombinant; tags: N-terminal GST; dsDNA, one strand shown. The gist of the method:
(§1)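 Sequencing on an Illumina NextSeq500 followed washing, crosslinking with 0.1% formaldehyde, proximity ligation (BsaI/T4 ligase, 1 h, 37 °C) and PCR amplification of pools that had been incubated for 30 min at room temperature with 200 nmole of a random double-stranded 16-mer DNA library in Tris/NaCl/DTT/glycerol buffer. Each pool held DNA-barcoded human transcription factors, expressed in yeast as GST fusions and captured on glutathione beads, plus a tag-only sample. Binding signal is a hexamer's read frequency for a factor divided by its frequency in the tag-only sample.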

The target of another experiment is T2, ELK1 (Homo sapiens, UniProt P19419 1-428).
T2 sequence: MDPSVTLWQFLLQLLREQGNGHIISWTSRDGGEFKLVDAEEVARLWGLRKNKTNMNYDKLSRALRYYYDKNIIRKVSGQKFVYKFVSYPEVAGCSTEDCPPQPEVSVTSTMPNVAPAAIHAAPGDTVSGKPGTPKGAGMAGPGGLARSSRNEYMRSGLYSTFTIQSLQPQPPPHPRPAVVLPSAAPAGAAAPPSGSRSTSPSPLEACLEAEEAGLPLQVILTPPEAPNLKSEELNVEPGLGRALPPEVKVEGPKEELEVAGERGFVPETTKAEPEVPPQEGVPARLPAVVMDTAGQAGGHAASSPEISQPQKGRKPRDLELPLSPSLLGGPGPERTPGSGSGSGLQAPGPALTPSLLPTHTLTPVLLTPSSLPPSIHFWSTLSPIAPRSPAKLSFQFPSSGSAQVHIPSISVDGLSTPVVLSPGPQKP
The following applies: protein: recombinant; tags: N-terminal GST; dsDNA, one strand shown. The gist of the method:
as §1

A further experiment deals with T3, GABPA (Homo sapiens, UniProt Q06546 1-454).
T3 sequence: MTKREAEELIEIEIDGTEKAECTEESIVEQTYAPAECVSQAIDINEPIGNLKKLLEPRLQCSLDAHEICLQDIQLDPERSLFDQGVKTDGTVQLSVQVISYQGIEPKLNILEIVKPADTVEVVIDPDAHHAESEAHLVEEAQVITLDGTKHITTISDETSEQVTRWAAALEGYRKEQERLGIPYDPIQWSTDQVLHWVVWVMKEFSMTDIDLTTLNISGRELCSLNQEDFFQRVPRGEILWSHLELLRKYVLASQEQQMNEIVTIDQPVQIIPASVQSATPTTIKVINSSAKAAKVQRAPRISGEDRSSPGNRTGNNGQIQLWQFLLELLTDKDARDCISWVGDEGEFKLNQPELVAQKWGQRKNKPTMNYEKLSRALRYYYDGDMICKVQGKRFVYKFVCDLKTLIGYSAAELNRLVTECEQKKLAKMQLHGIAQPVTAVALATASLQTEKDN
Particulars: protein: recombinant; tags: N-terminal GST; dsDNA, one strand shown. The gist of the method:
as §1

The next experiment addresses T4, ERG (Homo sapiens, UniProt P11308 1-479).
T4 sequence: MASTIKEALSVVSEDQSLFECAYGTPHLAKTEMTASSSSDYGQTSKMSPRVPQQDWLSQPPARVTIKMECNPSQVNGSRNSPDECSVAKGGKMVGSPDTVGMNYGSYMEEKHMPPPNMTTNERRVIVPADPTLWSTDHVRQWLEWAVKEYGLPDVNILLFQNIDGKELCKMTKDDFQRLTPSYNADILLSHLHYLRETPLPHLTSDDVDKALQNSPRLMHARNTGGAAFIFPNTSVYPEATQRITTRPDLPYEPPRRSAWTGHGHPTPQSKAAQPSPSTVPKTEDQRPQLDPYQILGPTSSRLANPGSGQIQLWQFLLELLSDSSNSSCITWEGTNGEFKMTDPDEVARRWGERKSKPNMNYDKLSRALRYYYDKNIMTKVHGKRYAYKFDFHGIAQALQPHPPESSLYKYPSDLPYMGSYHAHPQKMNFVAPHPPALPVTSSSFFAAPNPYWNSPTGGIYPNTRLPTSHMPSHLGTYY
Particulars: protein: recombinant; tags: N-terminal GST; dsDNA, one strand shown. The gist of the method:
as §1

For a further experiment, the target named is ELF1 (Homo sapiens, UniProt P32519 1-619). The following applies: protein: recombinant; tags: N-terminal GST; dsDNA, one strand shown. The procedure, abridged: as §1
The target in another experiment is T5, EHF (Homo sapiens, UniProt Q9NZC4 1-300).
T5 sequence: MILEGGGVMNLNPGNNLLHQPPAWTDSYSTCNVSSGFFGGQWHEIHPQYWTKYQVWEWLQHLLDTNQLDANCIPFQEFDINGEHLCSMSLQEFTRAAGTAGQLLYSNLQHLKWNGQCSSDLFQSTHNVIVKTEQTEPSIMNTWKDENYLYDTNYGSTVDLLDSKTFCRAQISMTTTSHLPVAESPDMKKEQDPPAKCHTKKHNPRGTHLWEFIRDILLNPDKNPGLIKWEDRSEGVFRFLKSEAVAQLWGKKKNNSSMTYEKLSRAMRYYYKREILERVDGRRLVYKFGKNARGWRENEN
Particulars: protein: recombinant; tags: N-terminal GST; dsDNA, one strand shown. The gist of the method:
as §1

A further experiment deals with SPI1 (Homo sapiens, UniProt P17947 1-270). Particulars: protein: recombinant; tags: N-terminal GST; dsDNA, one strand shown. The gist of the method:
as §1

For another experiment, the target named is SPIB (Homo sapiens, UniProt Q01892 1-262). Particulars: protein: recombinant; tags: N-terminal GST; dsDNA, one strand shown. The gist of the method:
as §1

The next experiment addresses T6, ELK3 (Homo sapiens, UniProt P41970 1-407).
T6 sequence: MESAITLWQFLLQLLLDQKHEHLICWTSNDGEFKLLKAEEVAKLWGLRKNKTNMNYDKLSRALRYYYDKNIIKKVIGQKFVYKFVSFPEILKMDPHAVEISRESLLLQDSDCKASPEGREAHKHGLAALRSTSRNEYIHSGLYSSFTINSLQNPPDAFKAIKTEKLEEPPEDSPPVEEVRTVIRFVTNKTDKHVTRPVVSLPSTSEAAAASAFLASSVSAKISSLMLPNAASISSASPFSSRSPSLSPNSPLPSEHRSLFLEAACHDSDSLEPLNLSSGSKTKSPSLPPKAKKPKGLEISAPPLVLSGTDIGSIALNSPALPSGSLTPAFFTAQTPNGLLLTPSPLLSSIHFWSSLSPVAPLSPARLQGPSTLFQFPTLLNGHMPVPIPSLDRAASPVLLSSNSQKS
The following applies: protein: recombinant; tags: N-terminal GST; dsDNA, one strand shown. The gist of the method:
as §1

A further experiment addresses T7, FEV (Homo sapiens, UniProt Q99581 1-238).
T7 sequence: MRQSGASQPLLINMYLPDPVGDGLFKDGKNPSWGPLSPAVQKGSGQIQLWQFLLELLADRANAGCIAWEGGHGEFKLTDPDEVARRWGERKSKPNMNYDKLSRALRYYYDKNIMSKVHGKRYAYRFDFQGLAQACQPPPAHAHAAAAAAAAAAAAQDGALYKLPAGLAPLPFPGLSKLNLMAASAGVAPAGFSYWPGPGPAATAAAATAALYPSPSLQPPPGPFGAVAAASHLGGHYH
Particulars: protein: recombinant; tags: N-terminal GST; dsDNA, one strand shown. The gist of the method: as §1

In the next experiment the target is ETV5 (Homo sapiens, UniProt P41161 1-510). Particulars: protein: recombinant; tags: N-terminal GST; dsDNA, one strand shown. The gist of the method:
as §1

The next experiment concerns the target HSF1 (Homo sapiens, UniProt Q00613 1-529). The following applies: protein: recombinant; tags: N-terminal GST; chain copies: 3; dsDNA, one strand shown. The procedure, abridged: as §1
The target in another experiment is T8, SPIC (Homo sapiens, UniProt Q8N5J4 1-248).
T8 sequence: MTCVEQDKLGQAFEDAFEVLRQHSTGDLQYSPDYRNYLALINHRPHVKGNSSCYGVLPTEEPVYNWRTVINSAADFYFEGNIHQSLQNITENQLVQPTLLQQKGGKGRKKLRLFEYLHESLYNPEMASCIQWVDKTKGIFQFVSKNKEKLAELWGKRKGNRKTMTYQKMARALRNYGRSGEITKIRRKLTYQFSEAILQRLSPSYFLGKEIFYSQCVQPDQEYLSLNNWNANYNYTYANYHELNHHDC
The following applies: protein: recombinant; tags: N-terminal GST; dsDNA, one strand shown. The gist of the method:
as §1

The target of a further experiment is ELF4 (Homo sapiens, UniProt Q99607 1-663). Particulars: protein: recombinant; tags: N-terminal GST; dsDNA, one strand shown. The procedure, abridged: as §1
The next experiment addresses T9, ELK4 (Homo sapiens, UniProt P28324-2 1-405).
T9 sequence: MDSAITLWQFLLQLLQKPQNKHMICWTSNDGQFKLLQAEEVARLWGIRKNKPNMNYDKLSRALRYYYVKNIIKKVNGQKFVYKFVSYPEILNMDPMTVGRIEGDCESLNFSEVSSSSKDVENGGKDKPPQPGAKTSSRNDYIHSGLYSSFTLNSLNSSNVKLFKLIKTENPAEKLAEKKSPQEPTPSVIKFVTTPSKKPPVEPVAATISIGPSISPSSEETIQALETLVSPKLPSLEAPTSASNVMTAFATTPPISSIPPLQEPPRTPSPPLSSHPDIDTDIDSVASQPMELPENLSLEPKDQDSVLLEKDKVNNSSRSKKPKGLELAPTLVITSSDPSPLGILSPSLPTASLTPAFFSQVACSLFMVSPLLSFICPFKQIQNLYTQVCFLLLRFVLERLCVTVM
Particulars: protein: recombinant; tags: N-terminal GST; dsDNA, one strand shown. The procedure, abridged:
as §1

Another experiment deals with T10, ETV2 (Homo sapiens, UniProt O00321 1-342).
T10 sequence: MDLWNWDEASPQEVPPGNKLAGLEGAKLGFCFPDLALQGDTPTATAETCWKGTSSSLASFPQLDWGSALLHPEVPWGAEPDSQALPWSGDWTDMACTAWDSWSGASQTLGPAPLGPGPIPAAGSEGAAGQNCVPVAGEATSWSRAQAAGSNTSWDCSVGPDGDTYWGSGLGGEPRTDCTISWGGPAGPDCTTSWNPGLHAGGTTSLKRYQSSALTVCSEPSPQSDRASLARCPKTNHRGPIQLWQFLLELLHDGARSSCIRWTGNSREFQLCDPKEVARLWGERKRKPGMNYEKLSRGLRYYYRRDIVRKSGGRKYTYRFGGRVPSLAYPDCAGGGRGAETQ
Particulars: protein: recombinant; tags: N-terminal GST; dsDNA, one strand shown. The gist of the method:
as §1

Another experiment has as its target T11, ELF3 (Homo sapiens, UniProt P78545 1-371).
T11 sequence: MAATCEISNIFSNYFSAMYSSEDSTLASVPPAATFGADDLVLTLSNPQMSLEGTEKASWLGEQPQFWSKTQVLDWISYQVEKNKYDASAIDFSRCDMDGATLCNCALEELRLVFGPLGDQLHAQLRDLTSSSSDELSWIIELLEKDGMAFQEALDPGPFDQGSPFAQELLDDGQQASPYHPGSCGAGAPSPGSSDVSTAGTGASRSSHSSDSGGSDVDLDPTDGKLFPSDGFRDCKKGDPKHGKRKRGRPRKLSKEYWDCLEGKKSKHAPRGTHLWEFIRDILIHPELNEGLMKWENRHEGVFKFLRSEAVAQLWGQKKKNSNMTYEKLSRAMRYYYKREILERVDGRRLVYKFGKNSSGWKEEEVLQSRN
The following applies: protein: recombinant; tags: N-terminal GST; dsDNA, one strand shown. The gist of the method: as §1

The next experiment has as its target ETV1 (Homo sapiens, UniProt P50549 1-477). Particulars: protein: recombinant; tags: N-terminal GST; dsDNA, one strand shown. The procedure, abridged: as §1

ELF1, sequence (P32519 whole entry): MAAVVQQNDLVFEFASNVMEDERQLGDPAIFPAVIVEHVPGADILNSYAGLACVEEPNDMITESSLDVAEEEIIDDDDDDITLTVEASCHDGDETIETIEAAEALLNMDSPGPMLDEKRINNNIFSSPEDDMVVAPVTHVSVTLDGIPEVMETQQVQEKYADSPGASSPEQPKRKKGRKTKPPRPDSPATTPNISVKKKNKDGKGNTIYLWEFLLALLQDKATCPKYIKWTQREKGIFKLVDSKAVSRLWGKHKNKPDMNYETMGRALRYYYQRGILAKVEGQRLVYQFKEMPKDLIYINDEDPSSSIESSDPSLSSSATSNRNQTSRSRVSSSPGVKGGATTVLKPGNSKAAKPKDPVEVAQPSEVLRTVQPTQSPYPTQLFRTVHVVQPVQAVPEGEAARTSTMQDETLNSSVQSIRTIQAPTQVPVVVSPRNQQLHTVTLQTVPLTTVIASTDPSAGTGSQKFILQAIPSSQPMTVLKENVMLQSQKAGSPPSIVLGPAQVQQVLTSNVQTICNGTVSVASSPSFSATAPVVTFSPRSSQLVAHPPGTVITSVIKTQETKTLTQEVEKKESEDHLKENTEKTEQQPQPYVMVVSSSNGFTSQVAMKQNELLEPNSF
ELF4, sequence (Q99607 whole entry): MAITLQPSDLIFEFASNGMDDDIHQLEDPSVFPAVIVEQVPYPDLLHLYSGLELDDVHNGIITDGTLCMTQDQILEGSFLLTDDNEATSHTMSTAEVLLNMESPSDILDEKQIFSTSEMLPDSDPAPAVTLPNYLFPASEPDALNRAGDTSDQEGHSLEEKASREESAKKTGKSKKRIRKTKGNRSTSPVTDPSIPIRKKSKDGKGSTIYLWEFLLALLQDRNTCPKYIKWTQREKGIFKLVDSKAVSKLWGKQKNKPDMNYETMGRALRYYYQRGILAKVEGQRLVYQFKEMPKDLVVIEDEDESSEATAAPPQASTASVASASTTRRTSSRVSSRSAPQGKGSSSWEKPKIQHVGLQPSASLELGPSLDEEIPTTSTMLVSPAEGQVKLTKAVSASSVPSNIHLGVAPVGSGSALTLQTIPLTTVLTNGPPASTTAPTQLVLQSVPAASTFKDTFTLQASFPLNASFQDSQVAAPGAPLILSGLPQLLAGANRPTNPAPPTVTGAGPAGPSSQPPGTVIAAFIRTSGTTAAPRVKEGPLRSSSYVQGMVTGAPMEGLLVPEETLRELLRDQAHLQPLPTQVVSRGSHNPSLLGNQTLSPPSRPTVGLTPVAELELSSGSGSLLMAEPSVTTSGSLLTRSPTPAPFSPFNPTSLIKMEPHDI
HSF1, sequence (Q00613 whole entry): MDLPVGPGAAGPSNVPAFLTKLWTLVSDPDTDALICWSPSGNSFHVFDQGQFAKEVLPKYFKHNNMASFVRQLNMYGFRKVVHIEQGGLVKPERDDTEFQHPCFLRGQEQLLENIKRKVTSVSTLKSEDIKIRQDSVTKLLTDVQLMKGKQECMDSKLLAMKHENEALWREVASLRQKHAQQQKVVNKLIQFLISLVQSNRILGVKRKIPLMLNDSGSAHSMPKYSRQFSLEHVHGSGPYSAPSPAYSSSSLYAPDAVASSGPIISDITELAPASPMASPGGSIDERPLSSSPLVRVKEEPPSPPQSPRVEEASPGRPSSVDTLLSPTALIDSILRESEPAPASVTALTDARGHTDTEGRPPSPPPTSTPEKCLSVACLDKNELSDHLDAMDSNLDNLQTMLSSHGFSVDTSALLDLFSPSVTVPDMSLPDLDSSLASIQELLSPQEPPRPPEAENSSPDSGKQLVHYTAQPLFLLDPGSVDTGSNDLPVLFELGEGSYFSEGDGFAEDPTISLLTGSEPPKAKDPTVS
ETV5, sequence (P41161 whole entry): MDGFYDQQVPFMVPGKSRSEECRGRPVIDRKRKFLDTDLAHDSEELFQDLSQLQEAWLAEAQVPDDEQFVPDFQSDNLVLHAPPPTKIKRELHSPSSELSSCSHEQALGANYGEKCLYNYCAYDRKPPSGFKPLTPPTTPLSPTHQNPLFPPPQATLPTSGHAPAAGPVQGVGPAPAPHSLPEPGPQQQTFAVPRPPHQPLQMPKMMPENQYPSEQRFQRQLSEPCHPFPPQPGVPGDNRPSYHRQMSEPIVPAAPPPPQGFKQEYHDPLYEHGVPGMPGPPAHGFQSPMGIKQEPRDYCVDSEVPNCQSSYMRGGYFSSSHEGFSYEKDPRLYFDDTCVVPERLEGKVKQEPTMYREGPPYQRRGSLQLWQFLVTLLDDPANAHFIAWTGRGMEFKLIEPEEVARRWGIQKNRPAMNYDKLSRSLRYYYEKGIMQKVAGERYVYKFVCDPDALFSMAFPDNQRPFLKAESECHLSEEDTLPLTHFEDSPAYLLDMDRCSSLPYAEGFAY
ETV1, sequence (P50549 whole entry): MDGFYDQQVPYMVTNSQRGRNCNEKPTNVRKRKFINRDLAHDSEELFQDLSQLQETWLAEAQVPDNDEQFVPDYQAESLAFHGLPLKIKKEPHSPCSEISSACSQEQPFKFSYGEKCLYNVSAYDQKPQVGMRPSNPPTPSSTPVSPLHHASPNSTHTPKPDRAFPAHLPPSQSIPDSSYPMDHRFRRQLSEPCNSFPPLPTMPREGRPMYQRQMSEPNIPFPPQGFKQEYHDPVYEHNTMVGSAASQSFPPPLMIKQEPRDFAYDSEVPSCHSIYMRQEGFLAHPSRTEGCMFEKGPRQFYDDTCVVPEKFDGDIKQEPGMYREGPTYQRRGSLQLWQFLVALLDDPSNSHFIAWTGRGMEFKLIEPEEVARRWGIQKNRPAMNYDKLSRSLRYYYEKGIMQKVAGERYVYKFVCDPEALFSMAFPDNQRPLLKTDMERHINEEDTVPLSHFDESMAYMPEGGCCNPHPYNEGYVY
SPIB, sequence (Q01892 whole entry): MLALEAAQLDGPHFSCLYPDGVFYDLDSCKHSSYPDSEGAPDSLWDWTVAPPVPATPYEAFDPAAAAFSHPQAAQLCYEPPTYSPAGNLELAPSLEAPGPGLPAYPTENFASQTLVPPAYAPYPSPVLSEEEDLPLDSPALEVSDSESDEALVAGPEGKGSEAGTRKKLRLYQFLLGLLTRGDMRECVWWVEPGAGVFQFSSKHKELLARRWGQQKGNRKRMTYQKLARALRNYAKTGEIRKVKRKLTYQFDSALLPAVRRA

As to CCGGAA, the binding signal with FLI1 was 5.18 fold enrichment (6-mer frequency, TF over GST control); with ELK1 it was 6.13 fold enrichment (6-mer frequency, TF over GST control); with GABPA, 4.9 fold enrichment (6-mer frequency, TF over GST control); with ERG, 6.79 fold enrichment (6-mer frequency, TF over GST control); in the experiment with ELF1 it was 5.12 fold enrichment (6-mer frequency, TF over GST control); with EHF it was 5.9 fold enrichment (6-mer frequency, TF over GST control). Besides, the binding signal in the experiment with SPI1 is 5.33 fold enrichment (6-mer frequency, TF over GST control); with SPIB it was 5.79 fold enrichment (6-mer frequency, TF over GST control); with ELK3 it was 6.42 fold enrichment (6-mer frequency, TF over GST control); with FEV it was 8.09 fold enrichment (6-mer frequency, TF over GST control); with ETV5 it was 6.13 fold enrichment (6-mer frequency, TF over GST control); in the experiment with HSF1 it was 1.68 fold enrichment (6-mer frequency, TF over GST control). Further, the binding signal is 4.87 fold enrichment (6-mer frequency, TF over GST control) with SPIC; 4.92 fold enrichment (6-mer frequency, TF over GST control) with ELF4; 3.97 fold enrichment (6-mer frequency, TF over GST control) in the experiment with ELK4; 5.1 fold enrichment (6-mer frequency, TF over GST control) with ETV2; 5.42 fold enrichment (6-mer frequency, TF over GST control) in the experiment with ELF3; 6.04 fold enrichment (6-mer frequency, TF over GST control) with ETV1.
